Results: PubChem BioAssay AID652067 (The Scripps Research Institute Molecular Screening Center, 2013)
Hit rate of the full screen: of about 370,000 compounds, about 5,400 (1.5%) were called active. The list comes from a sample in which actives are over-represented; it also holds similar structures and randomly drawn compounds. Values without a mark were called inactive.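 How the source made its calls: active means activation above the mean of all tested compounds plus 3 SD (cut at about 5.5% in these data); inactive means the rest.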

System: DAF-12 nuclear receptor (Haemonchus contortus)
Assay: hcDAF-12 driven luciferase reporter activation – cell-based, luminescence, HEK293, lit1-tk-luc reporter, primary screen (AID 652067);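 further: 100% = response to 3 µM Δ7-dafachronic acid high control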
Conditions: HEK293 hcDAF-12 lit1-tk-luc reporter, at 6.8 µM, hits give high values, 0% DMSO, 100% Δ7-dafachronic acid

Row | SMILES | activation
1 | Cn1c(SCC(=O)N/N=C/c2ccc(O)c(O)c2)nc2ccccc21 | 0.79%
2 | Cc1ccnc(NC(=O)CCCOc2ccccc2)c1 | 2.54%
3 | Cc1c[nH]c2cccc(-c3ccc(Cl)cc3)c12 | 2.81%
4 | CCCOc1ccc(NC(=O)CC2C(=O)N(C)C(=S)N2Cc2ccc3c(c2)OCO3)cc1 (stereo not given) | -1.25%
5 | CCCCCCCCN1C(=O)[C@@H](CC(=O)N2CCN(C(=O)OCC)CC2)C[C@@]2(C(=O)OC)C1=C[C@H](C1CCCC1)O[C@@H]2C | -0.68%
6 | O=C(Nc1cccnc1Cl)c1cc(-c2ccccc2O)on1 | 6.07% (active)
7 | COc1ccc(CNC(=O)c2ccc3oc(C(C)C)nc3c2)cc1 | 6.74% (active)
8 | COc1cccc(CNC(=O)CNS(=O)(=O)c2ccc3nc(C)sc3c2)c1OC | -1.15%
9 | Cc1csc(SCC(=O)Nc2ccc(C)c(S(=O)(=O)N(C)C)c2)n1 | -0.11%
10 | CN[C@H]1C[C@H]2c3cc(N4CCOCC4)ccc3CCN2C[C@H]1[C@H](C)O | 0.66%
11 | N#CC(=C1SC=CS1)c1nc(-c2ccccc2)cs1 | 5.72% (active)
12 | CNc1nc(Nc2ccc(C)c(Cl)c2)nc(N)c1[N+](=O)[O-] | 10.8% (active)
13 | Cc1cccc(-c2nc3ccccc3c(=O)n2NC(=O)Cc2ccc(Cl)cc2)c1 | 6.73% (active)
14 | Cc1ccc(OCc2nnc(SC3CCc4ccccc4C3=O)n2C)cc1 (stereo not given) | 1.15%
15 | COCCN1CCN(C(=O)c2cc(COc3ccc(F)cc3Cl)on2)CC1 | -1.75%
16 | CN(C)[C@H]1CCN(c2cccc3c2S(=O)(=O)N2CC[C@H](C2)O3)C1 | 1.72%
17 | FC(F)(F)c1cccc(NC(=S)OC2CCC23CCC(c2ccccc2)CC3)c1 (stereo not given) | -0.73%
18 | CNS(=O)(=O)c1ccc(NC(=O)Nc2ccc3c(c2)OCO3)cc1 | 4.15%
19 | CC(=O)OC12CCCN(C1)/C(=C/c1ccncc1)C2 (stereo not given) | -0.38%
20 | Cc1ccc(NC(=O)c2cc3ccccc3o2)cc1 | 10.5% (active)
21 | CC(CCN1CCC(C(O)(c2ccccc2)c2ccccc2)CC1)Oc1ccc([N+](=O)[O-])cc1Cl (stereo not given) | 6.54% (active)
22 | COc1cc2ccccc2cc1C(=O)Nc1ccccc1C | 10.1% (active)
23 | COc1ccc(NCc2nnc(SCc3ccccc3)n2-c2ccc(OC)cc2)cc1 | -1.98%

Row | SMILES | activation
24 | CCNC(=O)c1cccc(NC(=O)C2CC(=O)N(CCc3ccccc3)C2)c1 (stereo not given) | -0.37%
25 | COc1ccc(-n2c(SCC(=O)Nc3ccc4cn[nH]c4c3)nnc2-c2cccnc2)cc1 | -1.7%
26 | Cn1ncc([N+](=O)[O-])c1C(=O)Nc1cc(Cl)ccc1Cl | -1.09%
27 | CC12CCC(C(=O)N3CCN(c4ncccn4)CC3)(c3nc4ccccc4nc31)C2(C)C (stereo not given) | -0.6%
28 | O=S(=O)(c1cccs1)N1CCCc2nc(-c3ccc(Br)cc3)ccc21 | -0.17%
29 | O=C(CNS(=O)(=O)c1ccccc1F)N1CCN(c2ccccn2)CC1 | -0.84%
30 | COc1ccc(N2CCN(CCNS(=O)(=O)c3ccc(C(C)(C)C)cc3)CC2)cc1 | -4.56%
31 | Cn1c(=NC(=O)c2cnccn2)sc2ccccc21 | 3.28%
32 | COc1ccc2cc(CCl)c(Cl)nc2c1 | -0.92%
33 | CC(C)c1nc2cc(C(=O)NC(C)c3cnn(C)c3)ccc2o1 (stereo not given) | -1.66%
34 | C/C(=N\NC(=S)NC1CCCCC1)c1ccc(C)o1 | -1.13%
35 | CSc1ncccc1C(=O)OCC(=O)N1CCOCC1 | -1.11%
36 | COCc1ccc(C(=O)N2CCc3c([nH]c4ccccc34)C2c2ccccn2)s1 (stereo not given) | 0.63%
37 | NC(=S)N/N=C/c1coc2cc(Cl)ccc2c1=O | 5.81% (active)
38 | O=S(=O)(NC(=S)Nc1ccccc1)c1ccc(F)cc1 | 2.29%
39 | O=C(O)Cn1cnc2c(NCc3ccccc3)ncnc21 | 0.95%
40 | O=C(c1ccccc1)c1ccc(-c2ccccc2C(=O)NC2CCCCN(Cc3ccc(Cl)cc3)C2=O)cc1 (stereo not given) | -0.91%
41 | c1ccc2[nH]c(-c3nc4ccccc4[nH]3)nc2c1 | 11.1% (active)
42 | CCCCNC(=O)C[C@H]1C(=O)N(Cc2ccc(OC)cc2)C2=CCCC[C@@]21C(=O)OCC | -4.06%
43 | Cc1cccc(NS(=O)(=O)c2cccc(C(=O)NNC(=O)c3ccccc3O)c2)c1 | -2.63%
44 | Cc1csc(SCC(=O)Nc2sccc2C#N)n1 | 6.55% (active)
45 | C=C(C)C#CC(Cc1ccccc1)NCC1CC1 (stereo not given) | -1.73%
46 | COc1ccc(C#CCNCc2ccc(OC)cc2OC)cc1 | -3.08%

Row | SMILES | activation
47 | CCOC(=O)/C=C/CN(C(=O)OC(C)(C)C)S(=O)(=O)N1CC=CC1 | -0.7%
48 | N#CC(=C1CCCC1)c1nc(-c2ccc(Cl)cc2)cs1 | -0.23%
49 | COC(=O)[C@]12C[C@H](CC(=O)N3CCN(C(=O)C4CC4)CC3)C(=O)N(CCC3=CCCCC3)C1=C[C@H](C(C)C)O[C@@H]2C1CC1 | -1.23%
50 | Cc1c(C(N)=O)sc2ncn(CCOc3ccccc3)c(=O)c12 | -0.81%
51 | CN1CCc2ccccc2C1Cc1ccccc1NC(=O)c1sc2ccccc2c1Cl (stereo not given) | 6.57% (active)
52 | COCc1cc(N2CCN(C(=O)OC(C)(C)C)C[C@@H]2C)ccc1N1CCN(Cc2ccccc2)[C@H](C)C1 | -1.75%
53 | Cc1cc2nnc(SCC(=O)N3CCN(c4ccccc4)CC3)n2c(N)n1 | -2.55%
54 | CCCOc1ccc(C(=O)NCCc2ccccc2)cc1 | 7.01% (active)
55 | O=C(NC(=O)c1ccccc1)Nc1ccccc1O | 12.2% (active)
56 | Cc1cc(C)n(C(=O)CCNC(=O)c2ccccc2Cl)n1 | -1.04%
57 | CCOC(=O)c1cnn(Cc2ccccc2Cl)c1N | 1.1%
58 | CCn1c(NC(=O)c2nn(C)cc2Br)nc2ccccc21 | -2.93%
59 | CCOC(=O)c1csc(NC(=O)C2CCCN(S(=O)(=O)c3ccc(Cl)s3)C2)n1 (stereo not given) | -2.96%
60 | Cc1ccc(Cn2cc(CN3[C@@H](CC(C)C)COc4ccc(Cl)cc4S3(=O)=O)nn2)cc1 | -0.25%
61 | O=C(Nc1ccn(Cc2ccccc2)n1)c1cccc(F)c1 | 8.2% (active)
62 | COC(=O)c1cc(S(=O)(=O)N2CCN(c3ccccc3C)CC2)cn1C | -0.73%
63 | COc1ccccc1NC(=O)c1c(Br)cnn1C | -1.66%
64 | COC(=O)[C@]1(C#N)CC(=O)N(CC2CCCCC2)[C@@H]1c1ccccc1 | 0.64%
65 | COc1ccccc1-c1sc2ccccc2c1C#CC1(O)CCCCC1 | 1.87%
66 | COC(=O)c1cc2c(N)c(C(=O)c3ccc(Cl)cc3)sc2nc1C(OC)OC | 0.3%
67 | Cc1cccc(NC(=O)Nc2ccc3c(c2)OCO3)n1 | 8.33% (active)
68 | Cc1ccc(C(=O)O/N=C(\N)c2ccccn2)cc1Cl | 8.22% (active)
69 | O=C(CSc1nnc(COc2ccccc2)n1Cc1ccco1)c1ccc2ccccc2c1 | -2.67%

Row | SMILES | activation
70 | Cn1c(SCC(=O)c2cccs2)nnc1-c1ccco1 | 0.02%
71 | CCCN1C(=O)c2[nH]nc(-c3ccccc3)c2C1c1ccccc1 (stereo not given) | -1.32%
72 | Cc1csc(NC(=O)CN2CCCCCC2)n1 | 0.84%
73 | O=C(Nc1cc(Cl)cc(Cl)c1)OCCN1CCCC12CCC(c1ccccc1)CC2 (stereo not given) | -0.18%
74 | CC(CCN1CCC(C(O)(c2ccccc2)c2ccccc2)CC1)Oc1ccc(Cl)cc1 (stereo not given) | 4.67%
75 | CC(C)CNc1cccc2c1S(=O)(=O)N(Cc1cn(Cc3ccc(Cl)cc3)nn1)Cc1ccccc1O2 | -0.84%
76 | CCOc1ccc(NC(=O)C2CCCN(C(=O)Nc3ccccc3)C2)cc1 (stereo not given) | -0.89%
77 | CC(=O)c1cccc(NC(=O)COc2ccc(S(=O)(=O)N3CCOCC3)cc2)c1 | -0.45%
78 | Cc1ccc(-c2csc(-c3c[nH]c4ccccc34)n2)cc1 | 6.08% (active)
79 | c1cncc(CNc2ccnc(-c3ccc4c(c3)OCO4)n2)c1 | 0.49%
80 | CC(CNC(=O)c1ccc(Br)o1)NC(=O)c1ccc(Br)o1 (stereo not given) | -0.92%
81 | Cc1cccc(N2CCN(C(=O)c3cccc(S(=O)(=O)N4CCc5ccccc5C4)c3)CC2C)c1 (stereo not given) | -2.28%
82 | O=C(Nc1ccccc1)Nc1nnc(COc2ccccc2F)s1 | -0.12%
83 | Cc1ccc(C)c(NC(=O)CCS(=O)(=O)c2ccccc2)c1 | -3.65%
84 | O=C(NCc1cccs1)C1CCN(S(=O)(=O)c2ccccc2[N+](=O)[O-])CC1 | -1.15%
85 | Cc1[nH]c2ccccc2c1-c1ccc(Cl)nn1 | -0.07%
86 | Cc1c(Cl)cccc1NC(=O)NCCCN1CCCC1=O | -0.07%
87 | CCc1ccc(C2=CC(=O)CC(C)(C)C2=O)cc1 | 1.24%
88 | CCNc1nc(-c2cc3ccccc3o2)cs1 | 6.62% (active)
89 | Cc1cccc2c1N(CCOc1ccccc1)C(=O)C2=O | -2.22%
90 | COc1ccccc1C(=O)NC(=O)COC(=O)C1CC1 | 0.43%
